Most compounds without a hit are left out; they make up all but 2.4% or so of the library.
TRAIL sens C8: caspase-8 TRAIL sensitization; NB7+C8 cells + TRAIL, ATPlite viability luminescence; inhibition (viability loss, TRAIL sensitization), % at 10 µM; actives 1% (n = 360,000);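 active means compounds causing at least 50% loss of cell viability in the single-dose screen, relative to plate controls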
PPC-1+TRAIL kill: PPC-1 cancer cell killing with TRAIL present; AID 1443; cell killing (% activity), % at 4 µM or 5 µM; actives 0.41% (n = 220,000); PPC-1 cells + TRAIL, ATPLite viability luminescence;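 active means cell killing above 50% in the first pass at 4 µM, then a duplicate retest at 5 µM averaging 50% or more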;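 further: plate controls were cells with TRAIL plus DMSO for no effect and medium-only wells lacking cells for full effect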
STAT3 blocker: reduces IL-6 driven STAT3 reporter signal; U3A cells, IL-6 STAT3-luciferase reporter, luminescence; host cell line lacks STAT1; inhibition, % at 5.5 µM; actives 0.89% (n = 190,000);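 active means inhibition above the mean inhibition across all screened compounds plus 3 SD, cut at about 44% in these data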;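 further: 0% = DMSO only wells and 100% = 100 µM nifuroxazide control wells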
HSF1 inhib: HSF1 inhibition; NIH3T3-HGL HSE-luciferase, MG132-induced, luminescence 8 h; stronger effect = lower value; activity change, negative = inhibition, % at 7.5 µM (by protocol); actives 0.77% (n = 300,000); AID 2098;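 active means more than half of replicate wells show activity change below -50%, luminescence cut by over half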;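 further: luciferase reports HSF-1 transcriptional activity via heat shock element; 0% = median of DMSO wells and -100% = zero luminescence signal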
HSP90 inh: blocks HSP90-mediated luciferase refolding in reticulocyte lysate. Rabbit reticulocyte lysate, luciferase refolding luminescence, 3 h. inhibition, % at 5.6 µM. actives 0.91% (n = 290,000). AID 1789;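 active means inhibition above the screen-wide mean plus 3 SD, computed separately per campaign, cut at about 16% in these data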;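 further: 0% = DMSO wells and 100% = 60 µM geldanamycin wells; inhibitors lower the luminescence because luciferase stays unfolded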
STAT1 inh: inhibitors of IFN-gamma induced STAT1 signaling | NIH 3T3 STAT1-luciferase reporter, luminescence | inhibition, % at 5.5 µM | actives 0.35% (n = 200,000);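 active means inhibition above a set limit, the mean inhibition across all tested compounds plus 3 SD, cut at about 34% in these data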;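 further: 0% = IFN-gamma with DMSO and 100% = IFN-gamma with 300 µM nifuroxazide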
HSP90 confirm: confirmation of HSP90 inhibitors | actives 64% (n = 2,300) | rabbit reticulocyte lysate, luciferase refolding luminescence, 3 h | shares compounds with HSP90 inh | inhibition, % at 5.9 µM; in the data active means inhibition above about 18%;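 further: 0% = vehicle wells and 100% = reference inhibitor wells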
luciferase ctr: counter-screen for HSP90 inhibitors: inhibitors of firefly luciferase | shares compounds with HSP90 inh | purified native firefly luciferase, luminescence | inhibition, % at 5.9 µM | actives 48% (n = 2,300) | AID 1847;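 active means inhibition above the mean inhibition of all tested sample wells plus 3 SD, cut at about 10% in these data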;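 further: 0% = DMSO with luciferase and 100% = wells lacking luciferase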
Target sequence (P08659 whole entry, looked up): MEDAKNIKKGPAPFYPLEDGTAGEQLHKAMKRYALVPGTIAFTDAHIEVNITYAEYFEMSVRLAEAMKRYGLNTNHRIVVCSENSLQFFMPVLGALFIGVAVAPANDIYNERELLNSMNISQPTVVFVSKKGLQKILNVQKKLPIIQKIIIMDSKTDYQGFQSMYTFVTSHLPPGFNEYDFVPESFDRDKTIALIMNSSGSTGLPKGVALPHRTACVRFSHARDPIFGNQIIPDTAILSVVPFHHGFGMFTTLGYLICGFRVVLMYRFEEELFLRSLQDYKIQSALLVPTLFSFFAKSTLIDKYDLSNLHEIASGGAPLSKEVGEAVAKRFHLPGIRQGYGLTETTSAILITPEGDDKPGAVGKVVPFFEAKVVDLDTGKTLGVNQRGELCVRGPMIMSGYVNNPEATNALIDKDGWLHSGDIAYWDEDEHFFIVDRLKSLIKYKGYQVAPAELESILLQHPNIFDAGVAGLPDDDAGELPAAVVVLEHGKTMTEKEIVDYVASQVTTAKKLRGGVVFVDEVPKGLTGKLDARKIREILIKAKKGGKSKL
An asterisk follows results filed as active; x = no result given.

SMILES	TRAIL sens C8	PPC-1+TRAIL kill	STAT3 blocker	HSF1 inhib	HSP90 inh	STAT1 inh	HSP90 confirm	luciferase ctr
Oc1c(Br)cc(Br)cc1CNn1cnnc1	10	x	x	-1	67*	x	-3	-5
O=C(c1ccc(Cl)nc1)c1cccs1	x	3	x	-4	2	x	x	x
Cc1ccc2c(c1)C(c1ccccc1)N(C(=O)c1c(F)cccc1Cl)CC(=O)N2 (stereo not given)	6	x	x	-25	17*	x	4	-4
COc1cccc(Nc2nc(-c3sc(N)nc3C)cs2)c1	-1	-7	-7	-4	17*	-10	-5	-29
Cc1cccc(C)c1OCC(=O)Nc1cccc(C(=O)O)c1	2	20	34	-4	23*	22	36*	30*
COc1ccc(C(=O)/C=C/Nc2cc(C)ccn2)cc1	61*	35	x	5	31*	x	68*	55*
COc1ccc(NC(=O)N[C@H]2CC[C@@H](CC(=O)NC3CCC3)O[C@@H]2CO)cc1	4	x	x	x	x	x	x	x
CC1=C2C3OC(=O)C(C)C3CCC2(C)C=C(Cl)C1=O (stereo not given)	-15	x	x	x	x	x	x	x
O=C1C(=Cc2ccc(Cl)cc2)Cc2ccccc21	16	x	x	x	x	x	x	x
COc1cccc(N2CCN(C(=O)c3ccc4nc(N5CCC(C)CC5)sc4c3)CC2)c1	x	15	x	-40	74*	x	76*	54*
CCOC(=O)c1csc(COc2ccc(OC)cc2)n1	6	10	x	22	20*	x	52*	-13
O=C(NC(=O)c1cccc(Cl)c1)OC[C@@H]1CCCN2CCCCC12 (stereo not given in full)	7	1	-4	-6	-4	-10	x	x
Cc1ccc(S(=O)(=O)c2c(N)n(CCCN(C)C)c3nc4ccccc4nc23)cc1	7	4	x	5	0	x	x	x
COc1ccc(C(=O)NCCn2cc(SCC(=O)NCC3CCCO3)c3ccccc32)cc1 (stereo not given)	0	x	x	0	29*	x	15	3
Cc1ccc(C(=O)O/N=C(\N)c2ccccn2)c(Cl)c1	91*	x	x	-84*	94*	x	96*	91*
O=c1c2c([nH]c3ccccc13)CCC2	-25	x	x	-5	20*	x	-6	-7
O=C(N/N=C\c1cc([N+](=O)[O-])ccc1N1CCOCC1)c1ccccn1	-4	11	14	17	2	-6	x	x
Cc1ccccc1C(=O)Nc1nnc(SCC(=O)NCc2ccco2)s1	59*	x	x	8	18*	x	27*	15*
CCCCOC(=O)Nc1nnc(CC)s1	23	34	-13	-8	29*	-26	1	-20
O=C(NCC[C@@H]1CC[C@@H](NS(=O)(=O)c2ccccc2)[C@@H](CO)O1)c1cc(Cl)cc(Cl)c1	14	x	x	x	x	x	x	x
COc1ccc(NC(=S)Nc2ccccn2)cc1	-1	10	x	11	26*	x	-9	-18
Cc1ccc(S(=O)(=O)N(C)c2ccc3c(c2)C(=O)c2ccccc2-3)cc1	-14	x	x	x	x	x	x	x
CC(C)COP(=O)(c1ccc(N(C)C)cc1)C(O)c1ccc(N(C)C)cc1 (stereo not given)	4	x	x	-8	0	x	x	x
Cc1cc2nc(C(C)(C)C)c(CC3CCCCC3)n2c(C)c1Br	-6	x	x	x	x	x	x	x
C#Cc1cccc(Nc2nc(NCCOC)nc3ccsc23)c1	8	x	x	x	x	x	x	x
COc1cccc(C(=O)O/N=C(\N)c2ccccn2)c1OC	42	x	x	-31	53*	x	64*	72*
C[n+]1nc(Nc2ccccc2)sc1-c1ccc(O)cc1	2	x	x	-3	17*	x	-8	-9
O=C(N/N=C/c1ccc(N2CCOCC2)cc1)c1ccccn1	37	21	x	-7	26*	x	14	1
CCOC(=O)C1=CCN(S(=O)(=O)c2ccc(Cl)cc2)C1c1cccc(C)c1 (stereo not given)	-7	x	x	x	x	x	x	x
